697 NFkB inh: inhibitors of the PMA/ionomycin-induced NF-kB reporter in 697 B cells; 697 B-cell NF-kB luciferase reporter, 16 h; AID 435022; inhibition, % at 4 µM; 330,000 compounds, 0.33% hits; in the data active = inhibition above about 35%
Gli-Sufu block: blocks Gli-Sufu signaling in a luciferase reporter; inhibition, % at 5 µM; 340,000 compounds, 0.74% hits; Sufu-KO-LIGHT fibroblasts, Gli luciferase reporter luminescence;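 active = inhibition above about 55%, limit read from the data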;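 note: 0% = DMSO-treated cells and 100% = wells with medium but no cells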
CSC inhib: blocks cancer stem cells. cancer stem cell-like cells viability, luminescence. inhibition, % at 7.5 µM. 300,000 compounds, 1.1% hits; in the data active = inhibition above about 75%; tested in HMLE shEcad cells
Mdm2-MdmX inh: inhibitors of human Mdm2/MdmX interaction; SaOS-2 split-luciferase Mdm2/MdmX complementation, luminescence; 330,000 compounds, 3% hits; inhibition, % at 8 µM; O15151+Q00987; AID 485346;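 active = inhibition of at least 50% at 8 µM in the primary screen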
Target sequence (O15151 whole entry, looked up): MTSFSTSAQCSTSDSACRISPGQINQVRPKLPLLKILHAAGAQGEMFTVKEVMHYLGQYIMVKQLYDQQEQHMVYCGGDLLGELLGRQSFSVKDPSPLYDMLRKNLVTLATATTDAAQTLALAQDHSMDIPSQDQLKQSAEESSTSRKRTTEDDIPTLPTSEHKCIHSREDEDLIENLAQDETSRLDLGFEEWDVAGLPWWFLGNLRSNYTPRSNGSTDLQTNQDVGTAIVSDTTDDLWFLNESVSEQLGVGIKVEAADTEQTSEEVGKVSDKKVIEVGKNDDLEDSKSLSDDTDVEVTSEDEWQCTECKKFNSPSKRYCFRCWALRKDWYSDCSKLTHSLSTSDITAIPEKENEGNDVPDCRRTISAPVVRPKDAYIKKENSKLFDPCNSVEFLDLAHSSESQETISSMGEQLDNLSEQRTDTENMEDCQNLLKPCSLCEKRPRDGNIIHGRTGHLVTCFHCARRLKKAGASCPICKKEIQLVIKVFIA
Target sequence (Q00987 whole entry, looked up): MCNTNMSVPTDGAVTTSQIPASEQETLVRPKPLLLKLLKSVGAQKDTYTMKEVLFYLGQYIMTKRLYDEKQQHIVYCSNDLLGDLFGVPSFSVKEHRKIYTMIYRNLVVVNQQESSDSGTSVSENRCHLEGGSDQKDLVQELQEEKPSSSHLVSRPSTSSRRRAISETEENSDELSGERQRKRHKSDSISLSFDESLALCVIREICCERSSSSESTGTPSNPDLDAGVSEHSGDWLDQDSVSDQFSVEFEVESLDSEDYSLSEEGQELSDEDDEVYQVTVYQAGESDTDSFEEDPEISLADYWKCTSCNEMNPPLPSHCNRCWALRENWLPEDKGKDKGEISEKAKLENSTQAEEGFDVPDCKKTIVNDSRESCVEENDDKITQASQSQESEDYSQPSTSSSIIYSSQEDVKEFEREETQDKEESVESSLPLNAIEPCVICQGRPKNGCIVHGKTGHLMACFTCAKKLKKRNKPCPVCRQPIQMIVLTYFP
aSyn 5UTR inh: 5' untranslated region of α-synuclein, MLPCN primary screen. alpha-synuclein 5'UTR reporter, inhibitor activity. 300,000 compounds, 0.82% hits. inhibition, % (tested at 7.5 µM); in the data active = inhibition above about 60%;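 note: H4 neuroglioblastoma cells stably carrying SNCA 5'UTR luciferase fusion; 0% = DMSO wells and 100% = positive control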
Jurkat NFkB inh: lowers PMA/ionomycin-induced NF-kB signal in Jurkat cells; PMA/ionomycin-induced NF-kB luciferase reporter, luminescence; AID 435003; 330,000 compounds, 0.53% hits; inhibition, % at 4 µM; in the data active = inhibition above about 50%
697 NFkB conf: inhibitors of the PMA/ionomycin-induced NF-kB reporter in 697 B cells, retest | shares compounds with 697 NFkB inh | 697 B-cell NF-kB luciferase, 16 h | inhibition, % at 4 µM | 2,000 compounds, 35% hits | AID 449746; in the data active = inhibition mostly above about 28%, no sharp cut-off; inactive = mostly below about 22%
* = called active by the depositor; i = inactive; ? = inconclusive; nt = no result given. Compounds with a hit are over-represented: about 4.5% of the library has one in this group of screens.

SMILES | 697 NFkB inh | Gli-Sufu block | CSC inhib | Mdm2-MdmX inh | aSyn 5UTR inh | Jurkat NFkB inh | 697 NFkB conf
CCc1ccc(NC(=O)c2sc3nc4n(c(=O)c3c2C)CCC4)cc1 | -50 | nt | 8 | -22 | -4 | -45 | nt
COc1cccc(C2C(C#N)=C(N)OC(C(C)(C)C)=C2C#N)c1 (stereo not drawn) | 36* | -19 | -5 | -10 | -115 | 7 | 4
CC1CCN(S(=O)(=O)c2cnc(Cl)c(Br)c2)CC1 | 38* | 7 | 7 | -44 | -3 | -1 | 23
CC(=O)c1ccc(N2CCN(S(=O)(=O)c3c(C)[nH]c(C)c3C(=O)N3CCCC3)CC2)cc1 | -19 | 0 | 6 | -9 | 6 | 4 | nt
CCOc1ccc(OCc2cccc(C(=O)N/N=C/c3cccnc3)c2)cc1 | 67* | -153 | 0 | -22 | 87* | 41 | 52*
COC(=O)c1c(NC(=O)c2ccco2)sc2c1CCN(C(C)=O)C2 | 38* | -7 | 3 | 27 | -29 | -7 | 9
Cc1ccc2[nH]c3c(c2c1)CCCC3C(N)=O (stereo not drawn) | 17 | -14 | 12 | -1 | -25 | -4 | nt
Cc1cnn(-c2cc(N/N=C/c3ccccc3)ncn2)c1 | -11 | -22 | -7 | 5 | -46 | -33 | nt
CCOC(CNC(=O)c1ccc2nc(N3CCC(C)CC3)sc2c1)OCC | -282 | -142 | -16 | -27 | -180 | 6 | -178
Cc1ccc(C(=O)N/N=C/c2nc3ccccc3n2C)cc1 | 39* | -14 | 7 | 12 | -27 | -15 | 20
Cc1cccc(N(C)S(=O)(=O)c2ccc3c(c2)NC(=O)CC(=O)N3)c1 | 14 | -5 | -12 | 10 | -9 | 2 | nt
Cc1cc2cc(CN(CC3CCCO3)C(=O)c3cnccn3)c(=O)[nH]c2cc1C (stereo not drawn) | 36* | 4 | -4 | 13 | 4 | 9 | 6
Cc1nc2cc(-c3ccccc3)nn2c(C)c1CCC(=O)NCc1ccco1 | 46* | 11 | 1 | 5 | ? | 2 | 37*
O=C(c1ccc(Cn2c(=S)[nH]c3cc4c(cc3c2=O)OCO4)cc1)N1CCN(c2ncccn2)CC1 | 56* | nt | 10 | 31 | 19 | 19 | -7
Cn1c(-c2cccc(F)c2)nc2c1c(=O)[nH]c(=O)n2Cc1ccccc1 | 7 | 17 | -3 | 20 | 7 | 19 | nt
CNc1ncc(C(=O)c2ccc(-c3ccccc3)cc2)s1 | -350 | -54 | 28 | -142 | -54 | -120 | -178
COc1ccccc1C(=O)Nc1cccc2c1CCCC2 | 5 | -18 | 14 | -5 | 4 | -10 | nt
c1ccc(-c2cn3c4c(sc3n2)CCCC4)cc1 | -336 | -95 | 42 | 33 | 117* | -8 | -383
O=C(CNC(=O)C1COc2ccccc2O1)N/N=C\c1cccc(O)c1 (stereo not drawn) | 21 | -6 | 5 | 10 | 20 | 14 | nt
COc1ccc2oc(=O)c(C(=O)Oc3ccc(NC(C)=O)cc3)cc2c1 | 2 | 1 | -7 | 14 | 8 | -8 | nt
COc1ccccc1N(/N=C1\Sc2ccccc2C1=O)C(C)=O | -391 | 34 | -14 | 36 | 20 | -98 | -331
CC1CN(c2nc3ccccc3nc2SCC(=O)Nc2ccc(F)cc2)CC(C)O1 (stereo not drawn) | 6 | -4 | -3 | 19 | -7 | 4 | nt
CCCS(=O)(=O)Nc1cccc(-c2ccc3nnc(C)n3n2)c1 | 39* | 17 | nt | 8 | 13 | 9 | 39*
CCCCCCn1c(-c2ccco2)nc2oc3cc(OC)ccc3c(=O)c2c1=O | 42* | 22 | -11 | 9 | -53 | 7 | 35*
COc1cccc(CN2CC(C(=O)NCCOc3ccccc3)CCC2=O)c1 (stereo not drawn) | -15 | -6 | -14 | 17 | -12 | -2 | nt
SMILES | 697 NFkB inh | Gli-Sufu block | CSC inhib | Mdm2-MdmX inh | aSyn 5UTR inh | Jurkat NFkB inh | 697 NFkB conf
CSc1ncc(C(=O)Nc2ccc(Br)cn2)c(C)n1 | 11 | -10 | 14 | 6 | -44 | 4 | nt
CCc1ccc(/C=C2/SC(=S)N(CCC(=O)Nc3cccc(C(=O)O)c3)C2=O)cc1 | 50* | 30 | 30 | 1 | 0 | -9 | 59*
COc1ccc(N=C2S/C(=C\c3ccc(OCC(=O)O)cc3)C(=O)N2CCc2c[nH]c3ccccc23)cc1 | 9 | -4 | nt | 1 | -11 | -1 | nt
COc1ccccc1CC(=O)c1ccc(OCc2ccccc2)cc1 | -15 | -19 | 16 | -4 | -73 | -6 | nt
CC1(C)NC(=O)N(CC(=O)OCC(=O)c2ccc(Br)s2)C1=O | 12 | 8 | nt | 24 | nt | 9 | nt
Cc1ccc(N=C(NOCc2ccc(Cl)cc2Cl)c2nonc2N)c(C)c1 | 9 | 12 | 1 | 30 | 23 | 19 | nt
Cc1ccc(NC(=O)c2ccc3c(c2)OCCO3)cc1C | -264 | -151 | nt | -27 | 74* | -84 | -368
Cc1c(C(=O)NCCCN2CCCC2=O)oc2ccc(S(=O)(=O)N3CCOCC3)cc12 | -17 | 4 | -13 | 1 | nt | -29 | nt
Cc1cc(NC(=O)c2cc3ncc(Br)cn3n2)no1 | 5 | -4 | -6 | 21 | -3 | -9 | nt
COc1cc2c(cc1OC)CN(CC(=O)Nc1ccc(Cl)c(S(=O)(=O)N(C)C)c1)CC2 | 13 | nt | -8 | 6 | -3 | 14 | nt
O=C(Nc1ncc([N+](=O)[O-])s1)c1cccc([N+](=O)[O-])c1 | -450 | -24 | 54 | 28 | 32 | -72 | -444
COc1ccc(OC)c(CCNC(=O)C(C)n2nc(C)c3c(C)n(-c4ccc(C)cc4)nc3c2=O)c1 (stereo not drawn) | 40* | 12 | 8 | 4 | 18 | 49 | 87*
CCCCOc1ccccc1C(=O)NNC(=S)NC(=O)c1ccccc1[N+](=O)[O-] | 7 | 1 | 20 | 42 | 16 | 13 | nt
S=C(c1ccc(-c2ccccc2Cl)o1)N1CCCCC1 | -178 | -64 | -3 | -160 | -170 | -92 | nt
CCn1nc(C(=O)NNS(=O)(=O)c2ccc(C)cc2)c2ccccc2c1=O | 20 | 4 | -13 | 22 | nt | -5 | nt
COc1ccc([N+](=O)[O-])cc1N(CC(=O)NCCSc1ccc(C)cc1)S(C)(=O)=O | 9 | 2 | 16 | 4 | -6 | -28 | nt
O=C(NCCc1ccccc1C(F)(F)F)C1CCC(=O)N(CCCN2CCCC2=O)C1 (stereo not drawn) | 7 | 3 | 0 | 13 | -4 | 13 | nt
COc1ccc2nc3c(nc2c1)CCCC3 | -32 | -2 | -1 | -14 | -46 | -37 | nt
COc1ccc(OCCC(=O)OCC(=O)NCCc2ccccc2)cc1 | 4 | 2 | -8 | -24 | -6 | 3 | nt
O=C(NC(=O)N1CCN(C(c2ccccc2)c2ccccc2)CC1)c1ccccc1 | 36* | 10 | 7 | 21 | -10 | -7 | -14
COCCCNC(=S)Nc1ccc2nc3n(c(=O)c2c1)CCCCC3 | 35* | -3 | 3 | 11 | -46 | -10 | 4

Screening results deposited in PubChem BioAssay by several laboratories.
